Hit rate of the full screen: of about 2,100 compounds, about 320 (15%) were called active. Roughly 52% stayed inconclusive and do not appear here. Calls come from the whole dose curve; as a rule, active = well fitted cell-killing curve with a large enough effect; inconclusive = small, poorly fitted or top-dose-only effect, or effect the other way; inactive = flat fitted curve, though single readings scatter. Some of the results follow. Entries that show only a call come without a potency.
Potency is the fitted concentration of half-maximal effect.

This assay in a line: Viability Counterscreen for CMV-Luciferase Assay of Inhibitors of ATXN expression. Note: nearly all actives have a fitted effect of over 55% in size. Particulars: HEK-293 CMV-luciferase cells viability, protease fluorescence, 24 h. The essentials: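 Cells: HEK-293/CMV-luc in phenol-red-free DMEM, 2 hr settle. Cpd dose, 24 hr, 37 °C, 5% CO2. Viability: Gly-Phe-AFC 25 uM final, 30 min, fluor. Then SteadyGlo, 5 min RT, lumin.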
A general note: The purpose of a counterscreen is to sort out artefacts and off-target activity.
Consider `O[C@@H]1[C@@H](O)C=C2CCN3Cc4cc5c(cc4[C@H]1C23)OCO5` (stereo not given in full), for which the Potency is 6.31 µM (active).

For the compound `O=C(CN1CCCc2ccccc21)N/N=C/c1ccccc1O`, the Potency result is “inactive”.

Regarding `COc1ccc(Cl)cc1NC(=O)Nc1cccc([N+](=O)[O-])c1C`, the Potency result is “inactive”.

Consider `C/C(=N\NC(=O)COc1cccc(C)c1)c1ccc2ccccc2c1O`, for which the Potency result is “inactive”.

Consider `COc1ccc(C(=O)Nn2c(SCC(=O)c3ccccc3)nc3ccccc3c2=O)cc1`, for which the Potency result was “inactive”.

On to `Cc1ccc(Cc2cnc(N3C(=N)SC(C)C3=O)s2)cc1` (stereo not given), for which the Potency entry was “inactive”.

For the compound `Cc1ccc(OCC(=O)c2cc(C)n(Cc3cccs3)c2C)c([N+](=O)[O-])n1`, the Potency entry was “inactive”.

Regarding `CC(=O)N1CCCc2cc(S(=O)(=O)N3CCCC(C(=O)N4CCN(c5cc(C)ccc5C)CC4)C3)ccc21` (stereo not given), the Potency result was “inactive”.

`CCOC(=O)C1CCN(c2cc3c(cc2NC(=O)c2ccccc2OCC)n(C)c(=O)n3C)CC1`: the Potency result is “inactive”.

On to `c1ccc(-c2sc3ccccc3c2-c2ccc(OCCN3CCCC3)cc2)cc1`, for which the Potency was 35.5 µM (active).

Take `CN(C)C(CNC(=O)c1cccc(S(=O)(=O)N2CCN(c3ccc(F)cc3)CC2)c1)c1ccccc1` (stereo not given): the Potency result is “inactive”.

With `CCN(CC)S(=O)(=O)c1ccc(N/N=C/c2cc(OC)ccc2O)nc1`, the Potency entry was “inactive”.

On to `C/C(=N\NC(=O)c1cccc2ccccc12)c1ccccn1`, for which the Potency is 1.41 µM (active).

For `Cc1cc(Cl)ccc1-c1cc2nc(NCCCN(C)C)n(C)c(=O)c2s1`, the Potency result was “inactive”.

Consider `Cc1cccc2c1-c1sc(C(=O)Nc3ccccc3N3CCN(C)CC3)cc1CO2`, for which the Potency was 22.4 µM (active).

Regarding `C/C(=C\C(=O)c1ccc(Br)cc1)NNC(=O)c1ccc(O)cc1`, the Potency was 12.6 µM (active).

Take `O=C(Nc1ccc(NC(=O)c2ccco2)cc1)c1ccc2c(c1)OCCO2`: the Potency entry is “inactive”.

Regarding `CCC(=O)NC(C)c1cc(Cl)c2cccnc2c1O` (stereo not given), the Potency result was “inactive”.

Consider `O=C(N/N=C/c1cc(Br)ccc1O)C(c1ccncc1)N1CCOCC1` (stereo not given), for which the Potency result is “inactive”.

For the compound `COc1ccc(C(=O)NC(=C(Cl)Cl)S(=O)(=O)c2ccc(C)cc2)cc1`, the Potency result is “inactive”.

With `COc1ccc(C)cc1NC(=O)COC(=O)c1c(C)nn(-c2ccccc2)c1C`, the Potency entry is “inactive”.

Regarding `Cn1nccc1C(=O)N1CCCC(C(=O)c2cccc3ccccc23)C1` (stereo not given), the Potency entry is “inactive”.

For `CC(N)c1csc(NC(=O)c2cc(C(C)(C)C)nn2Cc2ccccc2)n1` (stereo not given), the Potency entry is “inactive”.

Turning to `O=C(/C=C/NNC(=O)c1ccccc1)c1ccc([N+](=O)[O-])cc1`, the Potency is 12.6 µM (active).

Consider `C/C(=N\NC(=O)C(C)n1nc(C)c([N+](=O)[O-])c1C)c1ccccc1O` (stereo not given), for which the Potency entry is “inactive”.

On to `C[C@@H](CN1C2=NC[C@H](Cc3ccccc3)N2C[C@H]1Cc1ccc(O)cc1)NC(=O)CCC1CCCCC1`, for which the Potency was 17.8 µM (active).

For `CN(CCc1ccccc1)c1cc2c(c3c1ccn3C)C1CCC2O1` (stereo not given), the Potency result is “inactive”.

As for `COC(=O)c1cc(Cl)ccc1NCC(N)c1ccccc1` (stereo not given), the Potency entry was “inactive”.

Consider `CCc1ccc(CNC(=O)c2cc3c(C)nc4ccccc4c3o2)cc1`, for which the Potency result was “inactive”.

Regarding `Cc1ccc(C(=O)NNC(=O)CCCN2C(=O)/C(=C/c3ccccc3Cl)SC2=S)cc1`, the Potency entry was “inactive”.

In the case of `Cc1nc2ccccc2c(=O)n1/N=C/c1c(O)ccc2oc3c(c12)CCCC3`, the Potency entry is “inactive”.

Take `Cc1cc(NCc2ccccn2)n2nc(C)c(-c3ccc(Cl)cc3)c2n1`: the Potency is 20 µM (active).

For the compound `CCC(=O)OC1(C(C)=O)CCC2C3CCC4=CC(=O)CCC4(C)C3CCC21C` (stereo not given), the Potency entry was “inactive”.

Consider `[O-][n+]1onc2c1CCc1c-2nn(-c2ccccc2Cl)[n+]1[O-]`, for which the Potency was 25.1 µM (active).

For `NC(c1ccccc1)c1csc(NC(=O)Nc2ccccc2Oc2ccccc2)n1` (stereo not given), the Potency result was “inactive”.

On to `COc1cccc2c1C(=O)c1c(O)c3c(c(O)c1C2=O)C[C@](O)(C(C)=O)C[C@H]3O[C@@H]1C[C@@H](N)[C@@H](O)[C@@H](C)O1`, for which the Potency is 0.891 µM (active).

As to `CCC1=C(OC(=O)N(CC)CC)N2C(=O)OC(=NCCc3c[nH]c4ccccc34)[C@]2(Cc2ccccc2)[C@H]2C1=CC[C@H]1C(=O)N(c3ccccc3)C(=O)[C@H]12`, the Potency result is “inactive”.

With `Cc1ccc(C)c(CN2CCC(CNC(=O)Nc3ccc(C)c(C)c3)CC2)c1`, the Potency result was “inactive”.

In the case of `Cc1ccccc1NC(=O)CSc1n[nH]c(-c2ccccn2)n1`, the Potency was 20 µM (active).

Turning to `O=C(Nc1ccc(Cl)cc1)Nc1ccc(N2CCCC2)c(S(=O)(=O)Nc2ccccc2Cl)c1`, the Potency is 7.94 µM (active).

With `COc1ccccc1NC(=S)NC(=O)c1ccc(Cn2cc(Br)cn2)cc1`, the Potency result was “inactive”.

For `CCN1C(=O)/C(=C/c2nc3ccccc3c(=O)n2-c2ccccc2)c2ccccc21`, the Potency was 12.6 µM (active).

For `C=CCOC(=O)C1=C(C)NC(SCC)=C(C#N)C1c1ccc(Cl)cc1` (stereo not given), the Potency entry is “inactive”.

As for `OCCNc1c2ccccc2nc2ccccc12`, the Potency result is “inactive”.

As to `O=C(NNCc1ccccc1)c1ccccc1`, the Potency entry is “inactive”.

Turning to `O=[N+]([O-])c1cc(Cl)c(O)c2ncccc12`, the Potency was 11.2 µM (active).

In the case of `Oc1ccc2ccccc2c1/C=C/c1ccc2c(Br)cc(Br)c(O)c2n1`, the Potency result is “inactive”.

`CCOC(=O)C(CC)(CC)C(=O)/C=C/c1ccc(OC)cc1`: the Potency entry is “inactive”.

Regarding `O=C(CNC(=O)c1cccc(F)c1)N/N=C/c1cc(Br)ccc1OC(=O)/C=C/c1ccco1`, the Potency entry was “inactive”.

Regarding `O=C(Nc1nc(-c2ccccc2)cs1)c1ccccc1NS(=O)(=O)c1ccc(F)cc1`, the Potency was 3.16 µM (active).

Regarding `OCCN1CCN(Cc2cc(Cl)c3cccnc3c2O)CC1`, the Potency entry was “inactive”.

On to `CC[n+]1c(C=C2C=C(C)OC(C)=C2)sc2ccccc21`, for which the Potency was 14.1 µM (active).

Consider `CN(Cc1ccccc1)C1=CC(=[N+]2CCCC2)CC(C)(C)C1`, for which the Potency result was “inactive”.

On to `Cc1cc(C)cc(OCC(=O)NNC(=S)NC(=O)C2CC2)c1`, for which the Potency entry is “inactive”.

For `Cc1ccccc1N1CCN(Cc2c[nH]c3ccccc23)CC1`, the Potency entry is “inactive”.

Turning to `Cc1ccc(Sc2nnc(Cc3ccccc3)c3ccccc23)cc1`, the Potency result was “inactive”.

As to `CS(=O)(=O)Nc1ccccc1C(=O)Nc1cc(Cl)cc(Cl)c1`, the Potency entry is “inactive”.

Take `Cc1cc(SCC(=O)N/N=C/c2ccc(O)cc2O)c(C)cc1Br`: the Potency was 11.2 µM (active).

On to `O=C(NCCc1csc(-c2cccnc2)n1)c1cccc(Cl)c1`, for which the Potency entry was “inactive”.

As to `COc1ccccc1-c1cc2nc(-c3ccccc3)cc(N3CCN(C(=O)c4ccoc4)CC3)n2n1`, the Potency was 10 µM (active).

With `CN1C(=O)/C(=C\c2ccccc2F)Sc2ccc(C(=O)NC3CCN(Cc4ccccc4)CC3)cc21`, the Potency result is “inactive”.

As to `CN1C(=O)/C(=C/c2ccccc2F)Sc2ccc(C(=O)N3CCCC3)cc21`, the Potency result is “inactive”.

With `Oc1[nH]c2ccc(Br)cc2c1N=NC(=S)N1CCOCC1`, the Potency is 1.12 µM (active).

In the case of `CC(C)C(=O)Nc1ccc(C(=O)N/N=C/c2cc(Br)cc(Br)c2O)cc1`, the Potency entry is “inactive”.

Turning to `N#C/C(=C\c1cccc([N+](=O)[O-])c1)C(=O)NCc1ccc(Cl)cc1`, the Potency is 3.55 µM (active).

Take `CCCOc1ccc(C(=O)C(CN2CCOCC2)c2ccccc2)cc1` (stereo not given): the Potency was 25.1 µM (active).

In the case of `O=C(Nc1ccc2c(c1)CCC2)C1CCN(c2c3c(nc4ncnn24)CCC3)CC1`, the Potency result is “inactive”.

Consider `N#Cc1ccc(-c2nc3cc(Cl)ccc3c(=O)n2O)cc1`, for which the Potency result is “inactive”.

For the compound `O=C1c2cccc3cc([N+](=O)[O-])cc(c23)C(=O)N1CCN1CCCC1`, the Potency was 1.58 µM (active).

Consider `CC(C)(C)c1ccc(C(=O)N2CCCCCC2=O)cc1`, for which the Potency entry was “inactive”.

As to `NS(=O)(=O)c1ccc(N2N=C(c3ccccc3)CC2c2cccc(Cl)c2)cc1` (stereo not given), the Potency entry is “inactive”.

For `S=C(NCCCN1CCOCC1)N1CCN(c2nc(-c3ccccc3)cs2)CC1`, the Potency entry was “inactive”.

On to `Nc1c(C(=O)NCc2ccccc2)c2nc3ccccc3nc2n1-c1ccc2c(c1)OCO2`, for which the Potency result is “inactive”.

Regarding `CC(C)Cn1c(/C=N/Nc2nc3ccccc3[nH]2)nc2ccccc21`, the Potency entry was “inactive”.

With `O=c1c(Cc2ccccc2)c(O)nc2n1CCS2`, the Potency entry was “inactive”.

Take `CCOC(=O)c1c(NC(=O)C(Sc2ccccc2)c2ccccc2)sc(C(=O)N(C)C)c1C` (stereo not given): the Potency result is “inactive”.

As for `Cc1cc(C(=O)CN2C(=O)c3ccccc3S2(=O)=O)c(C)n1C(C)C`, the Potency entry is “inactive”.

Turning to `Cc1ccc(-n2cccn2)c(CN2CCCC(C(=O)c3ccc4c(c3)OCO4)C2)c1` (stereo not given), the Potency entry is “inactive”.

With `COC(=O)c1ccc(Oc2nc(NC(C)C)nc(N(C)C)n2)cc1`, the Potency result was “inactive”.

As to `COc1ccc(N2CCN(c3ccnc4cc(Cl)ccc34)CC2)cc1`, the Potency entry was “inactive”.

Regarding `COc1ccc(N2C3=C(CC4=C2CC(C)(C)CC4=O)C(=O)CC(C)(C)C3)cc1`, the Potency result is “inactive”.

Take `NC(=O)C1CCN(C2=C(Cl)C(=O)c3ccccc3C2=O)CC1`: the Potency result is “inactive”.

Turning to `COC(=O)C(Cc1ccc(O)cc1)NC(=O)C(C)Oc1ccccc1` (stereo not given), the Potency entry was “inactive”.

For `COc1ccc(CC(N)c2csc(NC(=O)c3ccccc3OC)n2)cc1` (stereo not given), the Potency result is “inactive”.

Consider `O=C(CN1C(=O)C2CCCCC2C1=O)Nc1nc(-c2ccccn2)cs1` (stereo not given), for which the Potency was 17.8 µM (active).

With `Cc1ccc(S(=O)(=O)/N=C(\Sc2ccccc2)c2ccccc2)cc1`, the Potency is 15.8 µM (active).

For `Nc1ccn(C2OC(COP(=O)(O)O)C(O)C2O)c(=O)n1` (stereo not given), the Potency entry is “inactive”.

As to `c1ccc2c(c1)c1c(c3ccccc32)CN2CCCC2C1` (stereo not given), the Potency entry is “inactive”.

Turning to `Cn1c(/C=C/c2ccc(Cl)cc2)c([N+](=O)[O-])c(=O)n(C)c1=O`, the Potency is 12.6 µM (active).

Consider `O=C(N/N=C/c1cc([N+](=O)[O-])ccc1O)c1ccc(COc2ccc3c(c2)CCC3)o1`, for which the Potency was 11.2 µM (active).

For the compound `COC(=O)C1=C(C)N(Cc2ccccc2)C(=NCCc2cccnc2)N[C@H]1c1ccc(Br)cc1`, the Potency is 20 µM (active).

In the case of `Cc1nc2cc(NC(=O)CSc3nc4c(C)cccc4cc3C#N)ccc2s1`, the Potency entry is “inactive”.

Turning to `CC(C)Nc1nc(-c2ccccn2)nc(-c2ccccc2)c1C#N`, the Potency entry is “inactive”.

Regarding `CCCC[C@@H](CNC)NC[C@H](NCCCCC1CCCCC1)C(C)C`, the Potency was 28.2 µM (active).

As to `CC(C)C(=O)NC(c1cccc([N+](=O)[O-])c1)c1ccc2cccnc2c1O` (stereo not given), the Potency is 3.16 µM (active).

For the origin of these results see PubChem BioAssay AID1745849 (National Center for Advancing Translational Sciences (NCATS), 2022).
